Assay results taken from PubChem BioAssay (NCATS).

test: qHTS profiling of the MIPE4 collection as inhibitors of Plasmodium falciparum (DD2) proliferation (Rep 2) (AID 743346); settings: P. falciparum Dd2 in erythrocytes, SYBR Green DNA, 72 h; at 28.5 µM unless noted
Description: Plasmodium falciparum is a virulent malarial parasite that kills 1-2 million people worldwide each year. Transmitted by mosquitoes, the sporozoite form of the parasite enters the blood stream to infect hepatocytes, where they become merozoites that infect red blood cells (erythrocytes). Within erythrocytes, merozoites begin a […] cycle of growth and division, after which the parasite is released to infect new red blood cells. Gametocytes, which form within erythrocytes as well, circulate in the bloodstream and are ingested by the mosquito, thereby completing the life cycle. To profile malarial isolates for differential chemical responses and to identify inhibitors of malarial growth, an assay that measures P. falciparum growth and replication within erythrocytes was employed. This assay uses a DNA binding fluorescent dye (SYBR Green) to detect parasite DNA following cell lysis. Because mature erythrocytes lack DNA, only Plasmodium-derived DNA is detected.
The SYBR Green viability assay was adapted from a method described previously (Plouffe et al., 2008). For screening 3 ul culture medium was dispensed into 1536 well black clear bottom plates (Aurora Biotechnologies) using a Multidrop Combi (Thermo Fisher Scientific Inc.), 23 nL compounds in DMSO were added by a pin tool (Kalypsys), and 5 ul of erythrocytes infected with P. falciparum (0.3% parasitemia, 2.5% hematocrit final concentration) were added. The plates were incubated at 37 C in a humidified incubator in 5% CO2 for 72 h, and 2 ul lysis buffer (20 mM Tris HCl, 10 mM EDTA, 0.16% saponin, 1.6% triton X, 10X SYBR Green I supplied as 10,000X […] by Invitrogen) was added to each well. The plates were mixed for 25 sec with gentle shaking and incubated overnight at room temperature in the dark. The following morning, fluorescence intensity at 485(14) nm excitation and 535(25) nm emission wavelengths was measured on an EnVision (Perkin Elmer) plate reader. Plate reads were normalized relative to the control inhibitor (0.29 uM artemisinin) and vehicle (DMSO) wells present on each plate and then corrected by an algorithm using vehicle-only control plates at the beginning and end of the compound plate stack.

Row | SMILES | parasite growth, % of control (lower = inhibition)
1 | CCOC(=O)N1CCN([N+]([O-])=NOc2cc(ON=[N+]([O-])N3CCN(C(=O)OCC)CC3)c([N+](=O)[O-])cc2[N+](=O)[O-])CC1 | 49.8%
2 | O[C@@H](COc1cccc2ncccc12)CN1CCN(C2c3ccccc3[C@@H]3[C@H](c4ccccc42)C3(F)F)CC1 (stereo not given in full) | 54.1%
3 | C=C1[C@H](n2cnc3c(=O)[nH]c(N)nc32)C[C@H](O)[C@H]1CO | 34.7%
4 | COc1cc2ncn(-c3cc(OCc4ccccc4S(C)(=O)=O)c(C#N)s3)c2cc1OC | 75.9%
5 | CN(C)CCCNC(=O)c1ccc(-c2cc(O)c3ncccc3c2)cc1 | 23.5%
6 | CCC[C@H](Nc1nc(-c2ccc(NC(=O)NCC)c(OC)c2)ncc1C)c1cccnc1 | 20.1%
7 | Cc1ccc(C(=O)N(CCCN)[C@@H](c2oc3cc(Cl)ccc3c(=O)c2Cc2ccccc2)C(C)C)cc1 | 8.99%
8 | COc1ccc(Cn2ccc3ccc(C(=O)NO)cc32)cc1 | 8.17%
9 | CC[C@H](CC#N)OC(=O)N[C@@H](C)c1cccc(NC(=O)Nc2ccc(-c3cnco3)c(OC)c2)c1 | 17.5%
10 | Cn1cnc(-c2cc3nccc(Oc4ccc(NC(=S)NC(=O)Cc5ccccc5)cc4F)c3s2)c1 | 28.5%
11 | COc1nccc(-c2c(-c3ccc(F)cc3)ncn2C2CCNCC2)n1 | 41%
12 | O=C(CCCN1CCN(c2ccc(F)cc2)CC1)NC1c2ccccc2CSc2ccccc21 (stereo not given) | 80.9%
13 | COc1cc2nccc(Oc3ccc(NC(=O)Nc4ccc(F)cc4F)c(F)c3)c2cc1OC | 46.4%
14 | C[C@]12CC[C@@H]3c4ccc(O)cc4CC[C@H]3[C@H]1[C@@H](O)[C@@H](O)[C@H]2O | 7.28%
15 | COc1cc(Nc2nc3ccccc3nc2NS(=O)(=O)c2ccc(NC(=O)c3ccc(C)c(OC)c3)cc2)cc(OC)c1 | 32.8%
16 | CC(C)(F)C[C@H](N[C@@H](c1ccc(-c2ccc(S(C)(=O)=O)cc2)cc1)C(F)(F)F)C(=O)NC1(C#N)CC1 | 61%
17 | O=C(c1ccc(F)c(F)c1Nc1ccc(I)cc1F)N1CC(O)([C@H]2CCCCN2)C1 | 20.2%
18 | CN1CC(=O)N2C(Cc3c([nH]c4ccccc34)[C@H]2c2ccc3c(c2)OCO3)C1=O (stereo not given in full) | 23.9%
19 | O=C(Nc1cccc2c(=O)cc(-c3nn[nH]n3)oc12)c1ccc(OCCCCc2ccccc2)cc1 | 15.1%
20 | Nc1ncnc2c1c(-c1cccc(OCc3ccccc3)c1)cn2C1CC(CN2CCC2)C1 (stereo not given) | 21.6%

Row | SMILES | parasite growth, % of control (lower = inhibition)
21 | CNC1CCC(N(Cc2cccc(-c3ccncc3)c2)C(=O)c2sc3ccccc3c2Cl)CC1 (stereo not given) | 9.91%
22 | CN1CCc2c(n(Cc3ccc(C(=O)NO)cc3)c3ccccc23)C1 | 9.26%
23 | CCCCn1c(=O)n(Cc2ccccc2F)c(=O)c2[nH]c(Cc3ccc(NC(C)=O)cc3)nc21 | 43.7%
24 | O=S(=O)(O)c1ccc2cc(N=Nc3cc(S(=O)(=O)O)c4cccnc4c3O)ccc2c1 | 77.8%
25 | NC1(C(=O)N[C@@H](CCO)c2ccc(Cl)cc2)CCN(c2ncnc3[nH]ccc23)CC1 | 24.5%
26 | CC(C)=CCCC(C)=CCCC(C)=CCCC(C)=CCCC(C)=CCCC(C)=CCCC(C)=CCCC(C)=CCCC(C)=CCO | 99.4%
27 | CCOC(=O)N1c2ccc(C(F)(F)F)cc2[C@@H](N(Cc2cc(C(F)(F)F)cc(C(F)(F)F)c2)C(=O)OC)C[C@H]1CC | 14.4%
28 | CC1(C)OC2CC3C4CC(F)C5=CC(=O)C=CC5(C)C4C(O)CC3(C)[C@]2(C(=O)CO)O1 (stereo not given in full) | 7.06%
29 | Cc1cnc(CNC(=O)c2c(=O)c3ccc(N4CCCN(C)CC4)nc3n3c2sc2ccccc23)cn1 | 13.1% [at 9.64 µM]
30 | CCN1CCN(c2ccc(Nc3cc(N(C)C(=O)Nc4c(Cl)c(OC)cc(OC)c4Cl)ncn3)cc2)CC1 | 8.62%
31 | Cc1ccc2c(c1)C(=O)[C@]1(O)CCN(c3ccccc3)C1=N2 | 89.8%
32 | Nc1nc(Cl)nc2c1ncn2[C@@H]1O[C@H](CO)[C@@H](O)[C@H]1F | 63.9%
33 | CN[C@@H]1[C@@H](O)[C@@H](O[C@@H]2[C@@H](O)[C@H](O[C@H]3O[C@H](CN)[C@@H](O)[C@H](O)[C@@H]3O)[C@@H](N)C[C@@H]2NC(=O)[C@@H](O)CN)OC[C@]1(C)O | 90.7%
34 | CCCCc1ccc(NS(=O)(=O)c2ccc(C)c(C(=O)N3CCN(c4cccc(C)c4C)CC3)c2)cc1 | 59.2%
35 | CCOC(=O)[C@H]1O[C@H]1C(=O)N[C@@H](CC(C)C)C(=O)NCCC(C)C | 15.6%
36 | CCN1CCC(n2cc(CNc3cc(Cl)c4ncc(C#N)c(Nc5ccc(F)c(Cl)c5)c4c3)nn2)CC1 | 12.3%
37 | CC(C)Oc1cc(Nc2nc(N[C@@H](C)c3ccc(F)cn3)ncc2Cl)[nH]n1 | 23.2%
38 | CCC(c1ccc(O)cc1)C(CC)c1ccc(O)cc1 (stereo not given) | 75%
39 | CC(C)c1onc(-c2c(Cl)cccc2Cl)c1COc1ccc(C=Cc2cccc(C(=O)O)c2)c(Cl)c1 | 53.3%
40 | CC1(C)CC(=O)c2c(C(F)(F)F)nn(-c3ccc(C(N)=O)c(NC4CCC(O)CC4)c3)c2C1 (stereo not given) | 13%
